GLD-1 RNA inh = GLD-1-TGE RNA interaction inhibition (C. elegans); purified GLD-1 + fluorescein TGE RNA, fluorescence polarization; inhibition, % at 5.96 µM; 320,000 tested, 0.44% active; AID 2280;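 active = percent inhibition above a per-plate cutoff, the plate mean of test compounds plus 3 SD, cut at about 30% in these data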;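 note: 0% = DMSO wells with GLD-1 and probe and 100% = wells lacking GLD-1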
Mcl1 Noxa PPI = disrupts binding of human Mcl-1 to Noxa peptide | Q07820 | TR-FRET Mcl-1/Noxa peptide binding, 2 h | inhibition, % at 21.7 µM | 220,000 tested, 1.5% active;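 active = compounds that cut the protein-peptide binding signal by more than 50% relative to plate controls in a single-dose test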;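 note: His-tagged Mcl-1 with rhodamine Noxa BH3 peptide and terbium anti-His antibody; 0% = Mcl-1 plus Noxa peptide wells and 100% = peptide-only wells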
Target sequence (Q07820 whole entry, looked up): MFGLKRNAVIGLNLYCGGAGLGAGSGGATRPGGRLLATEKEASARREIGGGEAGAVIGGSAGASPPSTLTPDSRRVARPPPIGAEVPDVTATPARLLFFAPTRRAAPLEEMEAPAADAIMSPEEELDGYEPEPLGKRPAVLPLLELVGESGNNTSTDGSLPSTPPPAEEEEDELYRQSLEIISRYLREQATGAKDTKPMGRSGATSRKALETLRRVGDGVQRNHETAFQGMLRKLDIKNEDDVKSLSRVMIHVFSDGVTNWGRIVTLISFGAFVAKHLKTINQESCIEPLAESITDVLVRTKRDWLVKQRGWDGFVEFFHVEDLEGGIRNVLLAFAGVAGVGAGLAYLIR
Bcl-xL primary = Bcl-xL (human) inhibition. inhibition, % at 10.9 µM. Q07817. 320,000 tested, 0.7% active. GST-Bcl-xL / FITC-Bim BH3 peptide fluorescence polarization. AID 2129;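 active = inhibition above the mean of all tested compounds plus 3 SD, cutoff set per campaign, cut at about 30% in these data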;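 note: 0% = DMSO wells and 100% = unlabeled Bim-BH3 peptide competitor; inhibitors lower millipolarization by displacing the labeled peptide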
Target sequence (Q07817 whole entry, looked up): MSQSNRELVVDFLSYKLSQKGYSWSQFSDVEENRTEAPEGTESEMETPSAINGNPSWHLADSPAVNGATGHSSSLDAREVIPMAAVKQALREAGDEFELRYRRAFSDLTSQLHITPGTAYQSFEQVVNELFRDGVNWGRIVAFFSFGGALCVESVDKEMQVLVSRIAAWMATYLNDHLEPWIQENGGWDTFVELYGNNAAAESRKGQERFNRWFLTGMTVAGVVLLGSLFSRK
Mcl1 Bid PPI = Mcl-1/Bid interaction inhibition; inhibition, % at 21.7 µM; 220,000 tested, 0.97% active; TR-FRET Mcl-1/Bid-Dy647 peptide binding, 1536-well;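 active = compounds that cut the binding signal by more than half at the single screening dose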;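 note: His-tagged Mcl-1 with europium anti-His antibody binding Bid BH3 peptide; 0% = Mcl-1 plus peptide wells and 100% = peptide-only wells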
Mcl-1 Bim block = human Bim-Mcl-1 interaction inhibition. 190,000 tested, 0.1% active. AID 1009. Bead-based flow cytometry, Bim peptide-Mcl-1 binding. inhibition, % at 10 µM. Q07820; in the data active = inhibition above about 40%;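 note: 0% = no compound tracer wells and 100% = peptide blocker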
MCL1-BIM inh = inhibitors of human MCL1 binding to BIM-BH3 peptide; GST-MCL1 / FITC-Bim-BH3 fluorescence polarization; inhibition, % at 10.9 µM; 320,000 tested, 0.68% active; AID 2057;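 active = inhibition above the mean inhibition of all tested compounds plus 3 SD, set per campaign, cut at about 40% in these data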;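 note: 0% = DMSO wells and 100% = unlabeled Bim-BH3 peptide control; higher means more loss of mP so more displacement of Bim peptide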
BCLXL inh confirm = Bcl-xL (human) inhibition, MCL1 counter-screen confirmation | GST-Bcl-xL / FITC-Bim BH3 peptide FP binding | 1,700 tested, 54% active | inhibition, % at 10.9 µM | shares compounds with MCL1-BIM inh;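 active = inhibition above a cutoff equal to the mean inhibition of all tested compounds plus 3 SD, cut at about 30% in these data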;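 note: 0% = DMSO wells and 100% = unlabeled Bim BH3 control peptide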
MCL1 BIM confirm = MCL1-BIM-BH3 interaction inhibition, confirmation; shares compounds with MCL1-BIM inh; GST-MCL1 / FITC-Bim-BH3 fluorescence polarization; inhibition, % at 10.9 µM; 1,700 tested, 61% active;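 active = inhibition above the average of all tested compounds plus 3 SD, cut at about 40% in these data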;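 note: 0% = DMSO wells and 100% = unlabeled Bim-BH3 control peptide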
* marks the source's active call; other numbers are inactive results; . = no result given; + = active, no number. The list is not random: actives were taken first. Their share in the collection is about 2.3%.

SMILES	GLD-1 RNA inh	Mcl1 Noxa PPI	Bcl-xL primary	Mcl1 Bid PPI	Mcl-1 Bim block	MCL1-BIM inh	BCLXL inh confirm	MCL1 BIM confirm
N#CCCN(C(=O)COC(=O)CNS(=O)(=O)c1ccc2ccccc2c1)c1ccccc1	1	.	-3	.	.	-13	.	.
N#CC1=C(N)C(C#N)(C#N)C(c2cccnc2)C2CC(c3ccccc3)CC=C12 (stereo unspecified)	103*	7	110*	-19	-3	135*	11	14
O=C1/C(=C/c2cccc(F)c2)Oc2cc(O)ccc21	70*	.	75*	.	.	66*	83*	98*
CCOC(=O)C1(CC2CCCCO2)CCN(C(=O)NCc2ccccc2)CC1 (stereo unspecified)	6	1	2	-15	-2	3	.	.
CCOC(=O)CN(C(=O)CNC(=O)c1ccco1)C(C(=O)NC1CCCCC1)c1cccs1 (stereo unspecified)	27	-2	52*	1	-4	92*	46*	52*
CC(C)(C)C(=O)NC1CCN(C(=O)N2CCCC2)CC1	-2	22	3	-7	-6	-1	.	.
O=C(Cn1c(=O)n(Cc2ccco2)c(=O)c2c3c(sc21)CCCCC3)c1ccccc1	-11	41	26	-18	-4	43*	20	32
CCC1(c2ccccc2)NC(=O)N(CC(=O)Nc2ccc(OC)nc2)C1=O (stereo unspecified)	124*	.	167*	.	.	+	168*	+
CCOC(=O)CSC1=NC(=O)/C(=C/c2ccc(Br)cc2)S1	-5	-8	0	6	0	3	.	.
C/C=C1\NC(=O)[C@H](C)NC(=O)[C@@H](NC(=O)[C@@H](Cc2ccc(O)cc2)NC(=O)[C@@H](NC(=O)/C(C)=C/C)C(C)C)[C@@H](C)OC(=O)[C@H](CCCCc2ccc(O)cc2)NC(=O)[C@@H](CCC(=O)O)NC1=O	6	.	.	.	.	.	.	.
CCOc1ccc(-c2csc3nc[nH]c(=O)c23)cc1	1	.	4	.	.	8	.	.
Cn1c(N)c(C(=O)CSc2nnc(-c3c[nH]c4ccccc34)n2C2CC2)c(=O)[nH]c1=O	5	.	-4	.	.	-10	.	.
Oc1ccc(O)c(/C(=N/Nc2ccccc2)c2ccccc2)c1	1	.	26	.	.	49*	17	13
CCOc1ccc2nc(NC(=O)c3ccccn3)sc2c1	-5	-87	-5	-117	.	56*	-2	-4
Cc1ccc(-c2nc(N/N=C/c3cccnc3)c3ccccc3n2)cc1	-2	24	2	1	-1	1	.	.
COC(=O)c1nn(-c2ccc(OC)cc2)ccc1=O	-1	.	4	.	.	2	.	.
O=C(O)C1Nc2ccc(OC(F)(F)F)cc2C2C=CCC12 (stereo unspecified)	0	.	48*	.	.	106*	15	67*
CC(C)(C)OC(=O)NCCCC1=CC2=CC(=O)C(C)(OC(=O)C3CCCC3)C(=O)C2=CO1 (stereo unspecified)	79*	.	65*	.	.	74*	48*	66*
COC(=O)/C=C/c1ccc2c(c1)OCO2	2	2	3	-12	1	-2	.	.
O=C(CCSCc1ccccc1Cl)NCc1ccco1	1	12	8	-23	1	3	.	.
CCN1CCN(Cc2c(O)ccc3c2O/C(=C\C=C\c2ccccc2)C3=O)CC1	2	24	25	-26	-1	16	.	.
COc1ccc(OCC(O)CNC(=O)c2ccc(OC)cc2)cc1 (stereo unspecified)	-5	5	4	-9	0	44*	5	7
Cc1ccc(/C=C/C(=O)NCc2ccccn2)o1	7	74*	23	-75	-8	41*	21	51*
O=C(O)c1ccccc1Nc1cccc(OCc2ccc3ccccc3n2)c1	1	.	4	.	.	6	.	.
O=S(=O)(Nc1ccncc1)c1ccccc1	0	1	-2	15	-1	-1	.	.
SMILES	GLD-1 RNA inh	Mcl1 Noxa PPI	Bcl-xL primary	Mcl1 Bid PPI	Mcl-1 Bim block	MCL1-BIM inh	BCLXL inh confirm	MCL1 BIM confirm
NS(=O)(=O)c1ccc(N=Nc2c[nH]c(=O)c(O)c2)cc1	39*	19	130*	-281	.	163*	169*	195*
O=C1OC(C(=O)O)Cc2ccccc21 (stereo unspecified)	5	23	2	-1	1	64*	2	5
COCCN(C(=O)COC(=O)c1cc2c(s1)CCC2)c1c(N)n(Cc2ccccc2)c(=O)[nH]c1=O	3	.	32*	.	.	91*	40*	88*
O=C(O)/C=C/C(=O)NCc1ccccn1	36*	-2	52*	-18	-2	50*	48*	52*
O=C(NCc1ccccn1)c1cccc(S(=O)(=O)NCc2ccccc2)c1	9	.	3	.	.	6	.	.
COc1cccc2c1NC(C(=O)O)C1CC=CC21 (stereo unspecified)	4	101*	79*	75*	6	96*	57*	90*
CC1CN(CCCCOc2ccc3ccccc3c2)CC(C)O1 (stereo unspecified)	6	35	2	8	-3	7	.	.
COc1ccc(Nc2ncc(C(=O)O)c3ccccc23)cc1	1	19	2	-47	0	4	.	.
N#CC1=C(N)N2C(=C(C#N)C1c1cccc(Br)c1)Nc1ccccc12 (stereo unspecified)	-2	25	3	19	-4	1	.	.
Cc1ccc(-c2ccc(/C=C(\C#N)C(=O)Nc3cc(C)nn3-c3ccccc3)o2)cc1	120*	.	123*	64*	-3	+	+	+
CCNc1ccc(Br)cc(C(=O)/C=C/c2ccccc2Cl)c1=O	-7	.	-15	.	.	-14	.	.
CC(=O)[C@]1(O)Cc2c(O)c3c(c(O)c2[C@@H](O[C@H]2C[C@H](N)[C@H](O)[C@H](C)O2)C1)C(=O)c1ccccc1C3=O	+	.	+	.	.	+	+	+
COc1ccc(S(=O)(=O)N(C)C)cc1NC(=O)CCCSc1ccccc1	3	.	4	.	.	1	.	.
CCCS(=O)(=O)c1cn2cccc(N)c2c1S(=O)(=O)CCC	86*	-3	98*	-66	1	102*	30	21
CCC(NS(=O)(=O)c1ccc(C)cc1)C(=O)N1CCOCCOCCOCCOCC1 (stereo unspecified)	1	.	-3	.	.	-12	.	.
CC1CCC(NC(=O)CCCn2sc3ccccc3c2=O)CC1 (stereo unspecified)	-5	.	4	.	.	0	.	.
O=C1c2cccc(O)c2C(=O)c2c(O)cc(CO)cc21	81*	.	93*	.	.	100*	81*	100*
CCN1CCN(Cc2ccc(NC(=O)c3ccc(C)c(NC(=O)c4ccc5n[nH]nc5c4)c3)cc2C(F)(F)F)CC1	-6	10	5	-46	.	-3	.	.
CN1/C(=C\C=N\NC(=O)c2ccc(O)cc2)C(C)(C)c2ccccc21	32*	-3	39*	-98	-4	47*	-15	-28
Cc1ccc(N2C3=C(C(=O)CC(C)(C)C3)C(c3cn(C)nc3C)C3=C2CC(C)(C)CC3=O)cc1	88*	.	93*	.	.	104*	116*	158*
